Results taken from PubChem BioAssay.
A number with no mark means an inactive call. Activity calls are given as the source filed them.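 Rule for the calls, unless noted: active = viability loss from added drug above about 55%, and viability with drug at most 40%, in both replicates (limit read from the data, passing the limit was not always enough); inconclusive = both conditions met in only one replicate; inactive = neither replicate meets both conditions.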

Test: H69AR cell proliferation blockers – human, duplicate replicates, primary screen (AID 580;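 active = viability at or under a set limit in both replicates, limit being median viability minus 3 SD, cut at about 48% in these data, passing the limit was not always enough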;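 note: 100% = mean luminescence of untreated wells and 0% = no signal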)
Conditions: H69AR lung tumor cells viability, ATP luminescence, 72 h; at 10 µM; hits give low values

| SMILES | viability |
| --- | --- |
| CCOc1ccc(N2CC(C(=O)Nc3ccccc3OC)CC2=O)cc1 (stereo not given) | 95.7% |
| O=C(Cn1ncc2c1-c1ccccc1OC2)N1CCN(c2ccccn2)CC1 | 89.7% |
| CC1CN(c2c3c(nc4ncnn24)CCCC3)CC(C)O1 (stereo not given) | 90.7% |
| CCOC(=O)C(CC)n1nc(C)n2c(cc3sccc32)c1=O (stereo not given) | 85.1% |
| CCOC(=O)CN(C(=O)c1ccccc1)c1ccccc1C | 109% |
| Cc1ccc(-n2ncc3c(N4CCCC(C)C4)ncnc32)c(C)c1 (stereo not given) | 61.6% |
| CCN1CCN(C(c2cccs2)C(C)NC(=O)c2ccccc2)CC1 (stereo not given) | 87.3% |
| CC1=C(C(=O)Nc2ccc(F)cc2)C(c2cccc(C)c2)n2nc(CCCO)nc2N1 (stereo not given) | 94% |
| Cc1ccc(-c2noc(CN3C(C)CCCC3C)n2)cc1 (stereo not given) | 89.3% |
| CC1CCN(C(=O)CSc2nnc(Cc3cc(=O)[nH]c(=O)[nH]3)n2-c2ccc(Cl)cc2)CC1 | 101% |
| Cc1ccccc1-c1nc(CN2CCC(C(=O)N3CCC(C(N)=O)CC3)CC2)c(C)o1 | 89.5% |
| COc1ccc(C(=O)c2ccc(OC)c(N)c2)cc1N | 16.9% (active) |
| O=C(CC1(O)C(=O)Nc2ccccc21)c1ccc2c(c1)OCO2 (stereo not given) | 76.3% |
| CCOC(=O)c1[nH]c(C)c(C(=O)NC)c1C | 98.8% |
| CN(C1CCCCC1)S(=O)(=O)c1ccc(S(=O)(=O)N2CCN(CCC#N)CC2)cc1 | 103% |
| CC1CCCCC1NC(=O)Cn1ncc2ccccc21 (stereo not given) | 90.4% |
| CCOC(=O)Cn1c(CCC(=O)O)ccc1-c1ccc(F)cc1 | 84.3% |
| CCCc1cc(C(=O)Nc2ccc(C(C)=O)cc2)no1 | 99.5% |
| CCOC(=O)CN1C(=O)C(=O)c2cccc(C)c21 | 76% |
| CCOc1ccc(NC(=O)C(C)Sc2nnc(C)n2C)cc1 (stereo not given) | 98.8% |

| SMILES | viability |
| --- | --- |
| COc1cccc(CNC(=O)Cn2c(=O)oc3ccccc32)c1OC | 92.3% |
| Oc1c(C(c2ccccc2)N2CCc3ccccc3C2)sc2ncnn12 (stereo not given) | 85% |
| CCSc1nnc(N2C(=O)CC(c3ccsc3)C3=C2CC(C)(C)CC3=O)s1 (stereo not given) | 89% |
| Cc1ccnc2c(N3C(=O)C4C5C=CC(C5)C4(C)C3=O)cccc12 (stereo not given) | 92.9% |
| CCN(CC)C(=O)c1ccc(CS(=O)(=O)c2ccc(OC)cc2)o1 | 87.8% |
| CCCCCn1c(=O)[nH]c2cc(C(=O)NCCCN3CCCCC3)ccc2c1=O | 88.7% |
| CC(C)c1nccn1S(=O)(=O)c1cc(Cl)ccc1Cl | 90.3% |
| CCOC(=O)N1CCC(NC(=O)C2CCCN(C(=O)c3cc4sccc4n3C)C2)CC1 (stereo not given) | 94.8% |
| CCCCNC(=O)Cn1c(=O)n(C)c2ccccc21 | 88.5% |
| Cc1c(C#N)c2ccccc2n1CC(=O)N1CCc2ccccc2C1 | 94.9% |
| O=C(COc1ccc2ccccc2c1)N1CCCC1 | 90% |
| CCC(=O)N1CCN(c2nc(-c3ccccc3)c3c(c2C#N)CCCC3)CC1 | 156% |
| CC1(C)CC(=O)c2cnc(NC(=O)Cc3ccc(Cl)cc3)nc2C1 | 100% |
| CCOCCOc1nc2c(c(=O)n(C)c(=O)n2C)n1Cc1ccc(C)cc1 | 90.8% |
| CCN(C(=O)c1cc(Cl)ccc1OC)c1ccccc1 | 103% |
| Cc1cccc(-n2ncc3c(N(CCO)CCO)ncnc32)c1 | 90% |
| N#CCCN1CCN(S(=O)(=O)c2ccc(S(=O)(=O)NC3CCCCC3)cc2)CC1 | 100% |
| Cc1c(C)c2ccc(OC3CCCCC3=O)cc2oc1=O (stereo not given) | 85.8% |
| COc1ccc(-n2c(Cc3cccn3C)nnc2SCC(=O)Nc2ccc(Cl)cc2)cc1 | 70.7% |
| Cc1cc(C(N)=O)c2cc(Br)ccc2n1 | 91.2% |

Test: MRP1 drug-resistance reversers in H69AR cells – cell-based, doxorubicin co-treatment, pilot screen (AID 601)
Conditions: H69AR cells + 2 uM doxorubicin, CellTiter-Glo, 72 h; at 10 µM; hits give high values

| SMILES | differential viability (reversal) [%] |
| --- | --- |
| CCOc1ccc(N2CC(C(=O)Nc3ccccc3OC)CC2=O)cc1 (stereo not given) | 9.71 |
| O=C(Cn1ncc2c1-c1ccccc1OC2)N1CCN(c2ccccn2)CC1 | 4.26 |
| CC1CN(c2c3c(nc4ncnn24)CCCC3)CC(C)O1 (stereo not given) | 4.54 |
| CCOC(=O)C(CC)n1nc(C)n2c(cc3sccc32)c1=O (stereo not given) | 0.895 |
| CCOC(=O)CN(C(=O)c1ccccc1)c1ccccc1C | 15.2 |
| Cc1ccc(-n2ncc3c(N4CCCC(C)C4)ncnc32)c(C)c1 (stereo not given) | 38.2 |
| CCN1CCN(C(c2cccs2)C(C)NC(=O)c2ccccc2)CC1 (stereo not given) | 6.01 |
| CC1=C(C(=O)Nc2ccc(F)cc2)C(c2cccc(C)c2)n2nc(CCCO)nc2N1 (stereo not given) | 1.5 |
| Cc1ccc(-c2noc(CN3C(C)CCCC3C)n2)cc1 (stereo not given) | 5.67 |
| CC1CCN(C(=O)CSc2nnc(Cc3cc(=O)[nH]c(=O)[nH]3)n2-c2ccc(Cl)cc2)CC1 | 2.73 |
| Cc1ccccc1-c1nc(CN2CCC(C(=O)N3CCC(C(N)=O)CC3)CC2)c(C)o1 | 4.8 |
| COc1ccc(C(=O)c2ccc(OC)c(N)c2)cc1N | -46.3 |
| O=C(CC1(O)C(=O)Nc2ccccc21)c1ccc2c(c1)OCO2 (stereo not given) | -12.3 |
| CCOC(=O)c1[nH]c(C)c(C(=O)NC)c1C | 13.8 |
| CN(C1CCCCC1)S(=O)(=O)c1ccc(S(=O)(=O)N2CCN(CCC#N)CC2)cc1 | 27.9 |
| CC1CCCCC1NC(=O)Cn1ncc2ccccc21 (stereo not given) | 4.98 |
| CCOC(=O)Cn1c(CCC(=O)O)ccc1-c1ccc(F)cc1 | -8.34 |
| CCCc1cc(C(=O)Nc2ccc(C(C)=O)cc2)no1 | 5.59 |
| CCOC(=O)CN1C(=O)C(=O)c2cccc(C)c21 | -0.56 |
| CCOc1ccc(NC(=O)C(C)Sc2nnc(C)n2C)cc1 (stereo not given) | 2.75 |

| SMILES | differential viability (reversal) [%] |
| --- | --- |
| COc1cccc(CNC(=O)Cn2c(=O)oc3ccccc32)c1OC | 0.115 |
| Oc1c(C(c2ccccc2)N2CCc3ccccc3C2)sc2ncnn12 (stereo not given) | -0.02 |
| CCSc1nnc(N2C(=O)CC(c3ccsc3)C3=C2CC(C)(C)CC3=O)s1 (stereo not given) | -15 |
| Cc1ccnc2c(N3C(=O)C4C5C=CC(C5)C4(C)C3=O)cccc12 (stereo not given) | 1.47 |
| CCN(CC)C(=O)c1ccc(CS(=O)(=O)c2ccc(OC)cc2)o1 | -0.895 |
| CCCCCn1c(=O)[nH]c2cc(C(=O)NCCCN3CCCCC3)ccc2c1=O | 6.66 |
| CC(C)c1nccn1S(=O)(=O)c1cc(Cl)ccc1Cl | 3.94 |
| CCOC(=O)N1CCC(NC(=O)C2CCCN(C(=O)c3cc4sccc4n3C)C2)CC1 (stereo not given) | -0.91 |
| CCCCNC(=O)Cn1c(=O)n(C)c2ccccc21 | -2.7 |
| Cc1c(C#N)c2ccccc2n1CC(=O)N1CCc2ccccc2C1 | 2.7 |
| O=C(COc1ccc2ccccc2c1)N1CCCC1 | 8.64 |
| CCC(=O)N1CCN(c2nc(-c3ccccc3)c3c(c2C#N)CCCC3)CC1 | 72.2 |
| CC1(C)CC(=O)c2cnc(NC(=O)Cc3ccc(Cl)cc3)nc2C1 | 10.6 |
| CCOCCOc1nc2c(c(=O)n(C)c(=O)n2C)n1Cc1ccc(C)cc1 | -4.61 |
| CCN(C(=O)c1cc(Cl)ccc1OC)c1ccccc1 | 2.06 |
| Cc1cccc(-n2ncc3c(N(CCO)CCO)ncnc32)c1 | 11.3 |
| N#CCCN1CCN(S(=O)(=O)c2ccc(S(=O)(=O)NC3CCCCC3)cc2)CC1 | 12.5 |
| Cc1c(C)c2ccc(OC3CCCCC3=O)cc2oc1=O (stereo not given) | 10.4 |
| COc1ccc(-n2c(Cc3cccn3C)nnc2SCC(=O)Nc2ccc(Cl)cc2)cc1 | -8.34 |
| Cc1cc(C(N)=O)c2cc(Br)ccc2n1 | 8 |
